# Measured values taken from PubChem BioAssay (NCI).
# The panel holds about 79,000 compounds, 15% with a hit somewhere; the sample as a whole holds those more often. Values without a mark were called inactive. Activity calls are given as the source filed them. No stated cut-off is given here; in the data, active means growth inhibition above about 70%; inactive means the rest.
# Legend:
# [1] = NCI Yeast Anticancer Drug Screen. Data for the rad52 strain (AID 147);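 further: 0% = growth of vehicle-treated control cultures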; conditions: S. cerevisiae rad52 mutant growth inhibition, hits give high values
# How it was run: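 DNA repair-defective yeast; compound exposure; growth scored against vehicle controls.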
# [2] = NCI Yeast Anticancer Drug Screen. Data for the wt1 strain (AID 149);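 further: 0% = growth of vehicle-treated wt1 cultures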; conditions: S. cerevisiae wt1 strain (SPY 50644) growth inhibition, hits give high values
# How it was run: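 The wt1 strain was treated with compounds, and growth was compared with vehicle-treated cultures to give inhibition.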
# [3] = NCI Yeast Anticancer Drug Screen. Data for the rad50EPP+ strain (AID 151);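 further: 0% = growth of vehicle-treated control cultures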; conditions: S. cerevisiae rad50 mutant strain, hits give high values
# How it was run: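 rad50EPP+ yeast treated with test compounds. Readout: growth vs vehicle control.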
# [4] = NCI Yeast Anticancer Drug Screen. Data for the mgt1 strain (AID 153); conditions: S. cerevisiae mgt1 mutant growth inhibition, hits give high values
# How it was run: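 Growth inhibition relative to vehicle controls was scored for the mgt1 yeast strain after compound exposure.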
# [5] = NCI Yeast Anticancer Drug Screen. Data for the rad50 strain (AID 155);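 further: 0% = growth of vehicle-only cultures of the same strain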; conditions: S. cerevisiae rad50 strain growth inhibition, hits give high values
# How it was run: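 Cells are treated with compound, grown, and their growth is then scored against vehicle-only cultures of the same repair-deficient yeast strain.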
# [6] = NCI Yeast Anticancer Drug Screen. Data for the mec2-1 strain (AID 157); conditions: S. cerevisiae mec2-1 strain, hits give high values
# How it was run: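 Growth inhibition is read against vehicle-treated controls after compound exposure of the mec2-1 yeast strain, which is defective in DNA damage repair or cell cycle control.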
# [7] = NCI Yeast Anticancer Drug Screen. Data for the rad14 strain (AID 159);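 further: 0% = growth of vehicle-treated control cultures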; conditions: S. cerevisiae rad14 strain growth inhibition, hits give high values
# How it was run: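 Readout: yeast growth inhibition, referenced to vehicle-only cultures. Strain bears a defined alteration in DNA damage repair.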
# [8] = NCI Yeast Anticancer Drug Screen. Data for the sgs1 mgt1 strain (AID 161);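 further: 0% = growth of cultures given vehicle only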; conditions: S. cerevisiae sgs1 mgt1 strain, hits give high values
# How it was run: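 Growth of a repair-deficient yeast mutant was monitored after compound treatment and expressed as inhibition relative to vehicle-treated cultures.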
# [9] = NCI Yeast Anticancer Drug Screen. Data for the CLN2oe strain (AID 163);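 further: 0% = growth of vehicle-only control cultures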; conditions: S. cerevisiae CLN2oe strain, hits give high values
# How it was run: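 Compound-treated yeast; growth vs vehicle ctrl = % inhibition. Genetically altered strain (cell-cycle control).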
# [10] = NCI Yeast Anticancer Drug Screen. Data for the cln2 rad14 strain (AID 165);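 further: 0% = growth equal to vehicle treated cultures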; conditions: S. cerevisiae cln2 rad14 strain, hits give high values
# How it was run: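 Growth inhibition, relative to vehicle-treated controls, is the read-out. The test organism is a yeast strain with defined genetic alterations, cln2 rad14.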
# [11] = NCI Yeast Anticancer Drug Screen. Data for the bub3 strain (AID 167); conditions: S. cerevisiae bub3 mutant strain, hits give high values
# How it was run: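 Part of a panel of yeast mutants defective in DNA damage repair or cell cycle regulation. Each strain is grown with compound, and inhibition is calculated relative to solvent-treated cultures.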
# [12] = NCI Yeast Anticancer Drug Screen. Data for the wt2 strain (AID 169);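 further: 0% = growth of vehicle-treated yeast cultures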; conditions: S. cerevisiae wt2 strain growth inhibition, hits give high values
# How it was run: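 Compound exposure of yeast; growth compared with vehicle controls; inhibition reported.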
# [13] = NCI Yeast Anticancer Drug Screen. Data for the mlh1 strain (AID 171);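 further: 0% = growth of vehicle-treated control cultures of the same strain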; conditions: S. cerevisiae mlh1 strain growth inhibition, hits give high values
# How it was run: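 Compounds are applied to a genetically altered yeast strain, and its growth is compared with that of vehicle-treated cultures to give percent inhibition.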
# [14] = NCI Yeast Anticancer Drug Screen. Data for the sgs1 strain (AID 173);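 further: 0% = growth of vehicle-only control cultures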; conditions: S. cerevisiae sgs1 mutant, hits give high values
# How it was run: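 Compounds applied to genetically altered yeast; growth compared with vehicle-treated cultures to give % inhibition.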
# [15] = NCI Yeast Anticancer Drug Screen. Data for the mlh1 rad18 strain (AID 175); conditions: S. cerevisiae mlh1 rad18 strain growth inhibition, hits give high values
# How it was run: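 Cells of a genetically altered yeast strain, deficient in DNA damage repair, were treated with compound. Their growth was then compared with that of vehicle-treated cultures to give inhibition.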
# [16] = NCI Yeast Anticancer Drug Screen. Data for the rad18 strain (AID 177); conditions: S. cerevisiae rad18 mutant growth inhibition, hits give high values
# How it was run: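 Compounds are applied to a repair-deficient yeast strain, and growth is compared with that of vehicle-treated cultures to give percent inhibition.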
# [17] = at 5.0 µM (retest, dose inferred, filed as 0.5)
# [18] = at 50.0 µM (retest, dose inferred, filed as 5.0)
smiles,measurement,setting,value
NNC(=S)Nc1cccc2ccccc12,growth inhibition,[1]; at 1.2 µM,-10%
same,growth inhibition,[1]; at 3.7 µM,-35%
same,growth inhibition,[1]; at 11.0 µM,-29%
same,growth inhibition,[1]; at 33.0 µM,8%
same,growth inhibition,[1]; at 100.0 µM,20%
same,growth inhibition,[2]; at 1.2 µM,-21%
same,growth inhibition,[2]; at 3.7 µM,-17%
same,growth inhibition,[2]; at 11.0 µM,-24%
same,growth inhibition,[2]; at 33.0 µM,-7%
same,growth inhibition,[2]; at 100.0 µM,7%
same,growth inhibition,[3]; at 1.2 µM,-48%
same,growth inhibition,[3]; at 3.7 µM,-52%
same,growth inhibition,[3]; at 11.0 µM,-54%
same,growth inhibition,[3]; at 33.0 µM,-45%
same,growth inhibition,[3]; at 100.0 µM,4%
same,growth inhibition,[4]; at 1.2 µM,-16%
same,growth inhibition,[4]; at 3.7 µM,-45%
same,growth inhibition,[4]; at 11.0 µM,-23%
same,growth inhibition,[4]; at 33.0 µM,-7%
same,growth inhibition,[4]; at 100.0 µM,60%
same,growth inhibition,[5]; at 1.2 µM,-31%
same,growth inhibition,[5]; at 3.7 µM,-26%
same,growth inhibition,[5]; [17],45%
same,growth inhibition,[5]; at 11.0 µM,-31%
same,growth inhibition,[5]; at 33.0 µM,-6%
same,growth inhibition,[5]; [18],35%
same,growth inhibition,[5]; at 50.0 µM,23.6%
same,growth inhibition,[5]; at 100.0 µM,43%
same,growth inhibition,[6]; at 1.2 µM,-16%
same,growth inhibition,[6]; at 3.7 µM,-41%
same,growth inhibition,[6]; [17],60%
same,growth inhibition,[6]; at 11.0 µM,-20%
same,growth inhibition,[6]; at 33.0 µM,-9%
same,growth inhibition,[6]; [18],78% (active)
same,growth inhibition,[6]; at 50.0 µM,23.8%
same,growth inhibition,[6]; at 100.0 µM,12%
same,growth inhibition,[7]; at 1.2 µM,-14%
same,growth inhibition,[7]; at 3.7 µM,-33%
same,growth inhibition,[7]; at 11.0 µM,-50%
same,growth inhibition,[7]; at 33.0 µM,-32%
same,growth inhibition,[7]; at 100.0 µM,28%
same,growth inhibition,[8]; [17],-11%
same,growth inhibition,[8]; [18],54%
same,growth inhibition,[9]; at 1.2 µM,5%
same,growth inhibition,[9]; at 3.7 µM,-3%
same,growth inhibition,[9]; at 11.0 µM,2%
same,growth inhibition,[9]; at 33.0 µM,3%
same,growth inhibition,[9]; at 100.0 µM,27%
same,growth inhibition,[10]; [17],31%
same,growth inhibition,[10]; [18],67%
same,growth inhibition,[11]; at 1.2 µM,-6%
same,growth inhibition,[11]; at 3.7 µM,-9%
same,growth inhibition,[11]; [17],36%
same,growth inhibition,[11]; at 11.0 µM,-15%
same,growth inhibition,[11]; at 33.0 µM,13%
same,growth inhibition,[11]; [18],59%
same,growth inhibition,[11]; at 100.0 µM,55%
same,growth inhibition,[12]; at 1.2 µM,-40%
same,growth inhibition,[12]; at 3.7 µM,-36%
same,growth inhibition,[12]; at 11.0 µM,-33%
same,growth inhibition,[12]; at 33.0 µM,-16%
same,growth inhibition,[12]; at 100.0 µM,17%
same,growth inhibition,[13]; at 1.2 µM,-37%
same,growth inhibition,[13]; at 3.7 µM,-38%
same,growth inhibition,[13]; at 11.0 µM,-29%
same,growth inhibition,[13]; at 33.0 µM,-13%
same,growth inhibition,[13]; at 100.0 µM,48%
same,growth inhibition,[14]; at 1.2 µM,-14%
same,growth inhibition,[14]; at 3.7 µM,-33%
same,growth inhibition,[14]; at 11.0 µM,-19%
same,growth inhibition,[14]; at 33.0 µM,-8%
same,growth inhibition,[14]; at 100.0 µM,37%
same,growth inhibition,[15]; [17],40%
same,growth inhibition,[15]; [18],62%
same,growth inhibition,[15]; at 50.0 µM,49.2%
same,growth inhibition,[16]; at 1.2 µM,-32%
same,growth inhibition,[16]; at 3.7 µM,-39%
same,growth inhibition,[16]; at 11.0 µM,-21%
same,growth inhibition,[16]; at 33.0 µM,2%
same,growth inhibition,[16]; at 100.0 µM,18%
